Assay results as given in publication PMC5540273 (PLoS ONE, 2017).

system: BRSK1; settings: concentration: 1 μM, replicates: in singlicate; n = 1
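Also: KINOMEscan kinase panel screen.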

| Compound | %Inh [%] |
| --- | --- |
| COc1cc(Nc2nccc(N3CCC(NS(=O)(=O)c4ccc(NC(C)=O)cc4)CC3)n2)cc(OC)c1OC [GSK1379825] | 0 |
| Cc1cc(-c2ccnc(Nc3cccc(C#N)c3)n2)cc(C)c1O [GSK1440913] | 2 |
| Cc1ccc(C)c(NC(=O)Nc2ccc(C)c(-c3ccc(C(=O)Nc4ccncc4)cc3)c2)c1 [GSK1398473] | 0 |
| CN(C)CCNS(=O)(=O)c1ccc(-c2ccnc3[nH]ccc23)cc1 [GSK977620] | 19 |
| O=C(Nc1n[nH]c2nc(-c3cccc(O)c3)ccc12)C1CC1 [SB-711805] | 53 |
| COc1cccc(C2=C(Nc3cccc(O)c3)C(=O)NC2=O)c1 [SB-390771] | 7 |
| CSc1ccc(NC2=C(c3ccc(Cl)cc3)C(=O)NC2=O)cc1 [SB-317658] | 0 |
| Cc1ccc(O)cc1Nc1ccnc2cc(-c3ccc(CN4CCCCC4)o3)ccc12 [GW557777] | 0 |
| Fc1cc(Cl)ccc1Nc1ccnc2cc(-c3ccc(CN4CCOCC4)o3)ccc12 [GW560109] | 13 |
| COC(=O)Nc1nc2ccc(Oc3ccc(NC(=O)Nc4cc(C(F)(F)F)ccc4F)cc3)cc2[nH]1.Cl [GW654607] | 0 |
| CN(c1ccc(NC(=O)N2CCN(CCCN3CCOCC3)CC2)cc1)c1ccnc(Nc2ccc(CS(C)(=O)=O)cc2)n1.Cl [GW830899] | 83 |
| CCn1c(-c2nonc2N)nc2c(-c3ccccc3)ncc(OCCCN)c21.O=C(O)C(F)(F)F.O=C(O)C(F)(F)F [GSK260205] | 0 |
| COc1cc(Nc2nccc(N3CCC(NC(=O)Nc4ccc5c(c4)OCO5)C3)n2)cc(OC)c1OC (stereo not drawn) [GSK1379766] | 0 |
| Cc1ccc(NC(=O)c2ccnc(N3CCCCC3)c2)cc1-c1ccc(C(=O)NCC2CC2)cc1 [GW775610] | 9 |
| COC(=O)Nc1nc2ccc(Oc3ccc(CC(=O)Nc4cc(C(F)(F)F)ccc4F)cc3)cc2[nH]1 [GW680903] | 1 |
| COc1ccc(NC(=O)c2ccoc2)cc1-c1ccc(C(=O)NCC2CC2)cc1 [GW810437] | 0 |
| Cc1cccc(Nc2nc(NCCN)ncc2C(N)=O)c1 [GSK1292139] | 10 |

| Compound | %Inh [%] |
| --- | --- |
| Cl.N#CCc1ccc(Nc2nccc(Nc3ccc(Oc4ccccc4)cc3)n2)cc1 [GW639905] | 0 |
| Fc1cc(Cl)ccc1Nc1ccnc2cc(-c3ccc(CN4CCSCC4)o3)ccc12 [GW560106] | 0 |
| NCCC(NC(=O)c1cc(Br)c(-c2ccnc3[nH]ccc23)s1)c1ccccc1.O=C(O)C(F)(F)F.O=C(O)C(F)(F)F (stereo not drawn) [GSK1307810] | 1 |
| O=C(O)C(F)(F)F.O=c1[nH]ccc2nc(N[C@@H]3CCNC3)nc(Nc3ccc4c(c3)S(=O)(=O)CC4)c12 [GSK2181306] | 52 |
| Cc1ccccc1CC(=O)N1CCc2cc(-c3cn(C)c4ncnc(N)c34)ccc21 [GSK2603346] | 0 |
| CCNC(=O)/C=C/c1n[nH]c2cc(Sc3ccccc3C(=O)NC)ccc12 | 38 |
| Nc1ncc(-c2ccc3nccc(-c4ccncc4)c3c2)cc1S(=O)(=O)N1CCCCC1 [GSK1693850] | 0 |
| CS(=O)(=O)c1cccc(CNc2nc(Nc3ccc4c(c3)CCC(=O)N4)ncc2C(F)(F)F)c1 | 0 |
| COc1ccc(C)c(Nc2ccnc(Nc3ccc(-c4cnc[nH]4)cc3)n2)c1.Cl [GW784041] | 8 |
| O=C(O)C(F)(F)F.O=c1[nH]ccc2nc(N[C@@H]3CCNC3)nc(Nc3cc(Cl)cc(Cl)c3)c12 [GSK2188764] | 19 |
| Cl.Cl.NC(CNC(=O)c1cc(Br)c(-c2ccnc3[nH]ccc23)s1)c1ccccc1 (stereo not drawn) [GSK1322949] | 50 |
| COC(=O)Nc1nc2cc(Oc3ccc(NC(=O)Nc4cccc(SC)c4)cc3)ccc2[nH]1.Cl [GW697999] | 3 |
| CCOc1nccc(-c2c(-c3ccc(F)cc3)ncn2C2CCNCC2)n1 [SB-249175] | 0 |
| Cl.Cl.NCC(NC(=O)c1cc(-c2cccnc2)c(-c2ccnc3[nH]ccc23)s1)c1ccccc1 (stereo not drawn) [GSK1323434] | 5 |
| Nc1ncnc2scc(-c3ccc(NC(=O)Cc4cc(F)ccc4F)cc3)c12.O=C(O)C(F)(F)F [SB-731254-M] | 2 |
| Cn1cc(-c2ccc3c(c2)CCN3C(=O)Cc2cc(F)cc(C(F)(F)F)c2)c2c(N)ncnc21 [GSK2635225] | 0 |
